Source: PubChem
S1P2 agonist: activates the human S1P2 receptor; S1P2-expressing cell line, agonist reporter read-out; activation, % at 4.5 µM; 97,000 compounds, 0.46% hits; AID 729; in the data active means activation above about 16%
Target sequence (O95136 whole entry, looked up): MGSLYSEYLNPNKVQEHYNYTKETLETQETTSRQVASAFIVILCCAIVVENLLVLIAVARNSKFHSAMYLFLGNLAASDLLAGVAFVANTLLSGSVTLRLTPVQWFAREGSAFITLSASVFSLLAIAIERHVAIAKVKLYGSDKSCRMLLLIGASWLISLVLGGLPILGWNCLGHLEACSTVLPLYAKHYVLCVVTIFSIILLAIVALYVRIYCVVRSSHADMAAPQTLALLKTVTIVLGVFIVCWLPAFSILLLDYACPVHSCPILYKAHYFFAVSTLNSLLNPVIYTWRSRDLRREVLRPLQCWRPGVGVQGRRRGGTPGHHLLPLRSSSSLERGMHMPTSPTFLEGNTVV
GALR2 ag: agonists of human galanin receptor 2 (GALR2); GALR2-expressing cells, agonist activation read-out; activation, % (test concentration not listed); 140,000 compounds, 0.48% hits; AID 803; in the data active means activation above about 5%, passing the limit was not always enough
Target sequence (O43603 whole entry, looked up): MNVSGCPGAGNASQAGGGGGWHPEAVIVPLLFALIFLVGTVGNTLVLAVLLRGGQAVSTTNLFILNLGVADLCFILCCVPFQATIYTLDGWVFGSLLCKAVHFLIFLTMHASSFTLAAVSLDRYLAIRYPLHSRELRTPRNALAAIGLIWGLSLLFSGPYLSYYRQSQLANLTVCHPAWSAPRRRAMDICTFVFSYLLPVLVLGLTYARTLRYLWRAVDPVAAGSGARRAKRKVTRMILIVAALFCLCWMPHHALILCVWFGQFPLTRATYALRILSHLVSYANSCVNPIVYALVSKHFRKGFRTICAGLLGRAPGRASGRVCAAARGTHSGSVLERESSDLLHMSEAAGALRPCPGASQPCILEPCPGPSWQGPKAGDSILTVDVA
PostGolgi yeast: growth inhibition of a yeast mutant, post-Golgi transport screen. post-Golgi transport phenotypic cell assay. inhibition, % at 10 µM. 98,000 compounds, 0.9% hits; in the data active means inhibition above about 30%;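 further: yeast cells grown in 1536-well plates; yeast grown about 18 h at 30C before absorbance read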
PostGolgi ctrl: inhibits growth of the yeast control strain; efflux-deficient yeast background strain, growth absorbance A615, 16 h; inhibition, % at 10 µM; 98,000 compounds, 5% hits; AID 738; in the data active means inhibition above about 30%
GALR2 blocker: GALR2 (human) receptor antagonism. O43603. GALR2-expressing cells, antagonist mode. inhibition, % at 4 µM. 140,000 compounds, 0.39% hits. AID 828;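 further: cells stimulated with galanin 1-16 at roughly its EC80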
S1P2 antag: antagonists of human S1P2 receptor; O95136; cell-based S1P2 antagonist assay, inhibition at 5 uM; inhibition, % at 5 µM; 97,000 compounds, 0.21% hits; in the data active means inhibition above about 45%;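 further: CRE beta-lactamase reporter cells expressing human S1P2 stimulated with S1P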
GALR2 agon conf: GALR2 (human) agonism confirmed; shares compounds with GALR2 ag; GALR2-expressing cells, agonist activation; activation, % at 5.6 µM; 460 compounds, 10% hits; AID 864; in the data active means activation above about 8.4%
BLA act counter: beta-lactamase activation, GALR2 counterscreen. 460 compounds, 10% hits. AID 865. shares compounds with GALR2 ag. activation, % at 5.6 µM. CHO NFAT-bla reporter, beta-lactamase FRET activation;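 active means activation above the screen-wide mean activation plus 3 SD, cut at about 8% in these data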
GALR2 ant conf: GALR2 (human) antagonism confirmed | shares compounds with GALR2 blocker | GALR2-expressing cells, antagonist mode, inhibition | inhibition, % at 4 µM | 480 compounds, 60% hits | AID 866;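 further: cells stimulated with galanin at about its EC80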
BLA inhib ctr: beta-lactamase inhibition, GALR2 counterscreen. CHO NFAT-BLA reporter, beta-lactamase FRET, thapsigargin-stimulated. AID 867. inhibition, % at 4.2 µM. shares compounds with GALR2 blocker. 480 compounds, 36% hits;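 active means inhibition above the mean inhibition across tested compounds plus 3 SD, cut at about 27% in these data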
Large screens that a line does not name were inactive (follow-up assays come after a bar, where shown). Only a selection was taken, and hits are over-represented in it overall. Unless noted, no stated cut-off is given here; in the data, active means inhibition above about 27%; inactive means the rest.

CCOC(=O)c1c(CC(C)C)csc1NC(=O)COC(=O)c1cc(OC)c(OC)cc1[N+](=O)[O-]	none (no result: S1P2 agonist, PostGolgi yeast, PostGolgi ctrl, S1P2 antag)
CCOc1cc(-c2nc(-c3ccncc3)no2)cc(OCC)c1OCC	GALR2 blocker 35 | GALR2 ant conf inactive | BLA inhib ctr inactive
CCOC(=O)c1cc([N+](=O)[O-])c([N+](=O)[O-])cc1NC(C)=O	GALR2 blocker 41 (no result: S1P2 agonist, PostGolgi yeast, PostGolgi ctrl, S1P2 antag) | GALR2 ant conf 48 | BLA inhib ctr inactive
CN(C)c1nc(-c2ccccc2)cc(C(F)(F)F)c1C#N	none | GALR2 agon conf inactive | BLA act counter inactive
CN(C)/C=N/c1cc(=O)[nH]c(=O)n1C	none (no result: S1P2 agonist, PostGolgi yeast, PostGolgi ctrl, S1P2 antag)
NC(=O)c1c(-c2ccc(Cl)cc2Cl)csc1NC(=O)Cc1ccccc1	GALR2 blocker 34 (no result: S1P2 agonist, PostGolgi yeast, PostGolgi ctrl, S1P2 antag) | GALR2 ant conf 31 | BLA inhib ctr inactive
O=C(Nc1ccccc1C(=O)O)c1cccc(F)c1	none (no result: PostGolgi yeast, PostGolgi ctrl)
C=CCn1c(SCc2c(C(=O)OC)sc(N)c2C(=O)OC)nnc1-c1ccc(Br)cc1	none
O=c1c2ccccc2c(/C=N/n2cnnc2)c(O)n1-c1ccccc1F	none (no result: S1P2 agonist, GALR2 ag, GALR2 blocker, S1P2 antag)
CC(=O)N1CCN(C(=O)Cn2c(=O)oc3ccccc32)CC1	none
O=C(O)c1cccc(NC(=S)NC(=O)C(c2ccccc2)c2ccccc2)c1	none | GALR2 agon conf inactive | BLA act counter inactive
COc1cc(C(=O)NC(=S)Nc2ccc([N+](=O)[O-])cc2C)cc(OC)c1OC	GALR2 blocker 50 (no result: S1P2 agonist, PostGolgi yeast, PostGolgi ctrl, S1P2 antag) | GALR2 ant conf inactive | BLA inhib ctr inactive
COc1ccc(CNC(=O)C2CCN(S(=O)(=O)c3cc(OC)ccc3OC)CC2)cc1	none
CC1CCN(C(=O)Nc2ccc3nsnc3c2)CC1	none
O=C(Nc1ccc2nc(-c3cccnc3)[nH]c2c1)C12CC3CC(CC(C3)C1)C2	GALR2 blocker 43 (no result: PostGolgi yeast, PostGolgi ctrl) | GALR2 ant conf 30 | BLA inhib ctr inactive
COc1cc(OC)cc(C(=O)Nn2c(C)nc3ccccc3c2=O)c1	none
Cc1ccnc(N2C(=O)c3cccc4c([N+](=O)[O-])ccc(c34)C2=O)c1	PostGolgi yeast 105, PostGolgi ctrl 53, GALR2 blocker 36, S1P2 antag 52 | GALR2 ant conf 42 | BLA inhib ctr 40
COc1cc2nc(CN(C)Cc3nc4ccccc4c(=O)[nH]3)[nH]c(=O)c2cc1OC	none
Cc1ccc(/C=N/Nc2ccnc3cc(Cl)ccc23)c(C)c1	GALR2 ag 14, GALR2 blocker 32 (no result: S1P2 agonist, PostGolgi yeast, PostGolgi ctrl, S1P2 antag) | GALR2 agon conf 19 | BLA act counter 10 | GALR2 ant conf 42 | BLA inhib ctr 42
Cn1c(=O)c2c(SCC(=O)N3CCCc4ccccc43)nc(CC(C)(C)C)nc2n(C)c1=O	none
O=C(N/N=C/c1cc2c3c(c1O)CCCN3CCC2)c1ccccc1O	GALR2 blocker 32 (no result: S1P2 agonist, PostGolgi yeast, PostGolgi ctrl, S1P2 antag) | GALR2 ant conf 35 | BLA inhib ctr inactive
COC(=O)NCC(c1cccnc1)N1CCN(c2ccccc2)CC1 (configuration not stated)	none
CC1(C)OC(=O)N(CCc2ccccc2)C1(C)O (configuration not stated)	GALR2 blocker 31 (no result: S1P2 agonist, S1P2 antag) | GALR2 ant conf inactive | BLA inhib ctr inactive
CCc1c(C)nc2ncnn2c1NCCc1ccc(OC)cc1	GALR2 blocker 32 | GALR2 ant conf 35 | BLA inhib ctr inactive
Cc1nn(-c2ccccc2)c2c1C(c1ccc(O)c(O)c1)N1C(=N2)C(Nc2ccccc2)=Nc2ccccc21 (configuration not stated)	PostGolgi ctrl 51, GALR2 blocker 47, S1P2 antag 85 | GALR2 ant conf 37 | BLA inhib ctr 59
COc1ccccc1NC(=O)c1[nH]c(C)c(C(C)=O)c1C	GALR2 blocker 28 | GALR2 ant conf 33 | BLA inhib ctr inactive
Cc1sc2ncnc(NCc3cccs3)c2c1C	GALR2 blocker 28 | GALR2 ant conf inactive | BLA inhib ctr inactive
O=C(NCCC1=CCCCC1)C(c1ccccc1)c1ccccc1	none
COc1ccc2nc(Nc3ccc4c(c3)OCO4)sc2c1	none
NS(=O)(=O)c1cccc(NC(=O)CN2CCN(Cc3ccc4c(c3)OCO4)CC2)c1	none (no result: S1P2 agonist, PostGolgi yeast, PostGolgi ctrl, S1P2 antag)
O=C(Nc1ccccc1)N1CCc2scc[n+]2-c2ccccc21	none (no result: S1P2 agonist, PostGolgi yeast, PostGolgi ctrl, S1P2 antag)
Cc1cccc(NC2=Nc3ccccc3N3C2=Nc2c(c(C)nn2-c2ccccc2)C3c2ccc(O)c(O)c2)c1 (configuration not stated)	GALR2 blocker 45, S1P2 antag 80 | GALR2 ant conf 44 | BLA inhib ctr 68
CC(=O)c1c(C)[nH]c(C(=O)COc2cc(C)ccc2C(C)C)c1C	GALR2 blocker 33, S1P2 antag 66 | GALR2 ant conf 50 | BLA inhib ctr inactive
Clc1ccc(-n2nnnc2-c2cnc(-c3ccncc3)nc2-c2cccs2)cc1	none (no result: PostGolgi yeast, PostGolgi ctrl)
Cc1ccc(NC2=Nc3ccccc3N3C2=Nc2c(c(C)nn2-c2ccccc2)C3c2ccc(O)c(O)c2)cc1 (configuration not stated)	GALR2 blocker 58, S1P2 antag 77 | GALR2 ant conf 51 | BLA inhib ctr 69
CCn1nnnc1SCC(=O)NCc1cccs1	none
CCN(CC)c1nc(-c2ccc(Cl)cc2)cc(C(F)(F)F)c1C#N	none
COc1cc(/C=C2\CC/C(=C\c3cc(OC)c(O)c(OC)c3)C2=O)cc(OC)c1O	GALR2 blocker 58 (no result: S1P2 agonist, PostGolgi yeast, PostGolgi ctrl, S1P2 antag) | GALR2 ant conf 41 | BLA inhib ctr 30
Cc1nc2nc(-c3cccs3)cn2nc1C	GALR2 blocker 28 | GALR2 ant conf 31 | BLA inhib ctr 35
CC(/C=N\NC(=O)c1cccnc1)c1ccccc1 (configuration not stated)	none (no result: PostGolgi yeast, PostGolgi ctrl)
CCN(CC)S(=O)(=O)c1ccc2c(c1)nc(CCC(=O)Nc1cccc(C(F)(F)F)c1)n2CC	none
CN(C)c1ccc(/C=C/c2nc3ccccc3s2)cc1	GALR2 ag 20, GALR2 blocker 45, S1P2 antag 58 | GALR2 agon conf inactive | BLA act counter 9.6 | GALR2 ant conf 32 | BLA inhib ctr 41
Cc1nc2ccccn2c1C(=O)NNS(=O)(=O)c1ccc(C(C)(C)C)cc1	GALR2 blocker 30 (no result: S1P2 agonist, PostGolgi yeast, PostGolgi ctrl, S1P2 antag) | GALR2 ant conf inactive | BLA inhib ctr inactive
O=c1oc2cc(O)ccc2cc1-c1nc2c(s1)CCc1ccccc1-2	GALR2 ag 14, GALR2 blocker 37 (no result: S1P2 agonist, PostGolgi yeast, PostGolgi ctrl, S1P2 antag) | GALR2 agon conf inactive | BLA act counter inactive | GALR2 ant conf 66 | BLA inhib ctr 70
O=C(Cn1ncc(Cl)c(Cl)c1=O)NCC1CCCCC1	GALR2 blocker 47 (no result: S1P2 agonist, PostGolgi yeast, PostGolgi ctrl, S1P2 antag) | GALR2 ant conf 33 | BLA inhib ctr inactive
